For 23 compounds, Potency results are on record in PubChem BioAssay (Tox21).

Records with an inconclusive call do not appear. Calls of active or inactive are those of the source. Unless noted, the call rests on the fitted dose curve; in most records, active means well fitted curve in the direction sought with a large enough effect in the repeat runs; inconclusive means weak or mixed curves; inactive means no such curve, though single readings can be large; an effect the other way counts as inactive or inconclusive.

In experiment [1] the target is Luciferin 4-monooxygenase (Photinus pyralis) (UniProt P08659). The experiment in a line: qHTS assay to identify small molecule inhibitors of firefly luciferase (AID 1224835). Further: nearly all actives have a fitted effect of over 25% in size. Further: potency means the concentration at half of the fitted maximal effect. Summed up:
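Inhibition of purified Photinus luciferase is measured by luminescence. Substrate levels (D-luciferin, ATP) sit at their KM values. Each compound is tested in a concentration series.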

Experiment [2] in a line: qHTS assay to identify small molecule agonists of the constitutive androstane receptor (CAR) signaling pathway - cell viability counter screen (AID 1224836). Further: nearly all actives have a fitted effect of over 45% in size. Further: potency means the concentration at half of the fitted maximal effect. In outline:
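Counter screen multiplexed with the CAR reporter readout: HepG2 cells co-transfected with hCAR and the CYP2B6-2.2kb construct receive a 15-concentration compound series and 0.75 uM PK11195 (final), then CellTiter-Fluor fluorescence is read after 23 h.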

Experiment [3] is described as follows: qHTS assay to identify small molecule antagonists of the constitutive androstane receptor (CAR) signaling pathway - cell viability counter screen (AID 1224837). Further: series mostly up to about 92 µM; nearly all actives have a fitted effect of over 45% in size. In outline: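 Fluorescence from CellTiter-Fluor served as the viability signal. Human hepatoma HepG2 cells stably bearing hCAR and CYP2B6-2.2kb received compound plus CITCO (50 nM final) for 23 hr.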
(In general: Quantitative high-throughput screening tests each substance at several concentrations.)

The target in experiment [4] is Nuclear receptor subfamily 1 group I member 3 (Homo sapiens) (UniProt Q14994). The experiment in a line: qHTS assay to identify small molecule antagonists of the constitutive androstane receptor (CAR) signaling pathway (AID 1224838).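 Further: HepG2 cells stably expressing hCAR with CYP2B6 luciferase reporter stimulated by CITCO; nearly all actives have a fitted effect of over 40% in size.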 Further: potency means the concentration at half of the fitted maximal effect. In outline:
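Quantitative HTS in double-stable HepG2-CYP2B6-hCAR cells. After 4 h plating, cells get compound (15 concentrations) and CITCO at 50 nM final, incubate 24 h at 37 C, then ONE-Glo luminescence is read.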

For experiment [5] the target is unchanged. Nature of the experiment: qHTS assay to identify small molecule agonists of the constitutive androstane receptor (CAR) signaling pathway (AID 1224839). Further: nearly all actives have a fitted effect of over 15% in size. Further: potency means the concentration at half of the fitted maximal effect. In outline: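 A 15-concentration quantitative screen uses HepG2 cells co-transfected stably with human CAR and CYP2B6-2.2kb reporter. Treatment lasts 24 h with 0.75 uM PK11195 final present; ONE-Glo luminescence is the signal.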

A short description of experiment [6]: qHTS assay to identify small molecule antagonists of the estrogen related receptor signaling pathway with the pleiotropic PPARgamma coactivator (PGC) from Tox21 10K library - cell viability counter screen (AID 1224840; active means well fitted cell-killing curve with a large enough effect in the repeat runs, not every such curve was filed as active; further: nearly all actives have a fitted effect of over 40% in size). Summed up:
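Compounds in DMSO, alongside positive and negative controls, were pinned onto PGC/ERR cells (2,000 per well). Exposure lasted 17.5 hours at 37 C, followed by a 30-minute CellTiter-Fluor incubation and fluorescence reading.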

The nature of experiment [7]: qHTS assay to identify small molecule antagonists of the estrogen related receptor signaling pathway with the pleiotropic PPARgamma coactivator (PGC) from Tox21 10K library (AID 1224841; call rule not given here; further: actives are mostly falling curves and most rising ones were filed inactive; nearly all actives have a fitted effect of over 50% in size; further: potency means the concentration at half of the fitted maximal effect). Summed up: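 Compound exposure ran 18 hours at 37 C in PGC/ERR cells (2,000/well) that had first rested 6 hours in a 37 C/5% CO2 incubator. Luciferase activity was then detected with One-Glo after a 30-minute room-temperature step.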

Experiment [8] is described as follows: qHTS assay to identify small molecule agonists of the estrogen related receptor signaling pathway with the pleiotropic PPARgamma coactivator (PGC) from Tox21 10K library (AID 1224842). Further: nearly all actives have a fitted effect of over 15% in size. In outline: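 Luminescence from One-Glo (30 min, room temperature) measured after PGC/ERR cells had 18 h at 37 C with pinned compound (23 nL in DMSO). Cells had been seeded at 2,000 per well and pre-incubated 6 h.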

Sequence of Luciferin 4-monooxygenase (Photinus pyralis) (P08659 whole entry, looked up): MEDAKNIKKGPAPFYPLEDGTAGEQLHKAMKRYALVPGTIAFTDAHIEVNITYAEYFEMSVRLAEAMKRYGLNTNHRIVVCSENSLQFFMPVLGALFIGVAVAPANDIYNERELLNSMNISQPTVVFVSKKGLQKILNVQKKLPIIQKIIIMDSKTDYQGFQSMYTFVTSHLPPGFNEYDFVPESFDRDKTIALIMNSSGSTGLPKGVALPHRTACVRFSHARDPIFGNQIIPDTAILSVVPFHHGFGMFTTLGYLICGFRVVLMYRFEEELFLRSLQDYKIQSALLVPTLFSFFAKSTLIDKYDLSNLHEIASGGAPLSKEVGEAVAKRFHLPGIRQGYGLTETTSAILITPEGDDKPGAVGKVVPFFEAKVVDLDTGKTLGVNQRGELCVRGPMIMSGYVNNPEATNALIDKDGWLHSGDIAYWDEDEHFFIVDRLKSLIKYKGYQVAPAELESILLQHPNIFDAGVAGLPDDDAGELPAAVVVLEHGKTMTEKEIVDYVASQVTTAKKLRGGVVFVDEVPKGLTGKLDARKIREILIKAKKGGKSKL
Sequence of Nuclear receptor subfamily 1 group I member 3 (Homo sapiens) (Q14994 whole entry, looked up): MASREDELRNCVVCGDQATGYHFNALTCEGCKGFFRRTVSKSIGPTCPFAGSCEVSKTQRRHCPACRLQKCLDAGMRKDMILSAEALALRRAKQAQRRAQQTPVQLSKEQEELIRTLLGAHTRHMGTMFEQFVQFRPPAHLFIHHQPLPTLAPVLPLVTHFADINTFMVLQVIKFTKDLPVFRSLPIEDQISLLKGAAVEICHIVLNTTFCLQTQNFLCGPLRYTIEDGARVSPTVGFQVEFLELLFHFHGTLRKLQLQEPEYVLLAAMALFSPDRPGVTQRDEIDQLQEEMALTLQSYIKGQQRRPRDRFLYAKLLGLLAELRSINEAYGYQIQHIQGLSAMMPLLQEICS

As for `Clc1ccc(C(OCCN2CCCCC2)c2ccccc2)cc1` (centres undefined), the Potency entry in experiment [1], in experiment [2], in experiment [3], in experiment [4], in experiment [5] and in experiment [6] was “inactive” throughout. Besides, the Potency entry in experiment [7] and in experiment [8] was “inactive” each time.
Take `COC1=CC(=O)O[C@@H](CCc2ccccc2)C1`: the Potency result in experiment [1], in experiment [2], in experiment [3], in experiment [4], in experiment [6] and in experiment [7] was “inactive” in each case. The Potency entry in experiment [8] is “inactive”. For the same compound, the Potency in experiment [5] is 56.7 µM (active).
Consider `C=CC(C)=O`, for which the Potency entry in experiment [1], in experiment [2], in experiment [3], in experiment [6], in experiment [7] and in experiment [8] was “inactive” each time.
As to `O=C(NC(=O)c1c(F)cccc1F)Nc1cc(Cl)c(Oc2ncc(C(F)(F)F)cc2Cl)c(Cl)c1`, the Potency result in experiment [1], in experiment [2], in experiment [3], in experiment [4], in experiment [5] and in experiment [6] was “inactive” throughout.
In the case of `N#CCC#N`, the Potency entry in experiment [1] and in experiment [5] was “inactive” throughout. Also, the Potency in experiment [2] was 48.6 µM (active); in experiment [4], 61.1 µM (active).
For the compound `O=S1OC[C@@H]2[C@H](CO1)[C@]1(Cl)C(Cl)=C(Cl)[C@@]2(Cl)C1(Cl)Cl` (some centres undefined), the Potency result in experiment [1], in experiment [3] and in experiment [4] was “inactive” throughout. Moreover, the Potency in experiment [5] was 27.3 µM (active).
`Sc1ccccc1Cl`: the Potency entry in experiment [1], in experiment [2], in experiment [3], in experiment [4], in experiment [5] and in experiment [6] was “inactive” each time. Moreover, the Potency entry in experiment [7] and in experiment [8] was “inactive” each time.
For the compound `N#C/C(N)=C(/N)C#N`, the Potency entry in experiment [1], in experiment [2], in experiment [3], in experiment [4], in experiment [5] and in experiment [6] was “inactive” in each case. In addition, the Potency result in experiment [7] and in experiment [8] was “inactive” throughout.
On to `OC(c1ccc(Cl)cc1)(c1ccc(Cl)cc1)c1cccnc1`, for which the Potency result in experiment [1], in experiment [2], in experiment [3], in experiment [4] and in experiment [8] was “inactive” throughout. The Potency in experiment [7] was 61.1 µM (active).
Consider `CCO[C@H]1O[C@@H]2OC3(C)CC[C@H]4[C@H](C)CC[C@@H]([C@H]1C)[C@@]24OO3`, for which the Potency entry in experiment [1], in experiment [2], in experiment [3], in experiment [4], in experiment [6] and in experiment [8] was “inactive” each time. The figures for the Potency in experiment [5] and in experiment [7] were 4.22 µM (active) and 0.668 µM (active), respectively.
Turning to `CC1(C)CCC(Cc2ccc(Cl)cc2)C1(O)Cn1cncn1` (centres undefined), the Potency result in experiment [1], in experiment [2], in experiment [3], in experiment [4], in experiment [5] and in experiment [8] was “inactive” each time. Moreover, the Potency in experiment [7] is 38.6 µM (active).
On to `COC(=O)C(Cl)C(=O)OC`, for which the Potency entry in experiment [1], in experiment [2], in experiment [3], in experiment [4], in experiment [5] and in experiment [6] was “inactive” throughout.
Consider `O=C(O)C1(c2ccc3c(c2)OC[C@H](Cc2ccc(-c4ccccc4)cc2)[C@H]3O)CCCC1`, for which, in experiment [1], the Potency was 71 µM (active). For the same compound, the Potency entry in experiment [2], in experiment [3], in experiment [4], in experiment [5] and in experiment [8] was “inactive” each time.
With `Nc1nc(=S)[nH][nH]1`, the Potency result in experiment [1], in experiment [2], in experiment [3], in experiment [7] and in experiment [8] was “inactive” throughout.
For the compound `CCC(COC(=O)c1cc(OC)c(OC)c(OC)c1)(c1ccccc1)N(C)C` (centres undefined), the Potency entry in experiment [1], in experiment [3] and in experiment [4] was “inactive” in each case.
On to `[O-][Cl+]O`, for which the Potency entry in experiment [2], in experiment [3], in experiment [6], in experiment [7] and in experiment [8] was “inactive” each time.
Turning to `CC(C)(C)C(O)C(Oc1ccc(Cl)cc1)n1cncn1` (centres undefined), the Potency result in experiment [1], in experiment [3], in experiment [4] and in experiment [6] was “inactive” in each case.
As to `COP(=S)(OC)Oc1ccc([N+](=O)[O-])cc1Cl`, the Potency entry in experiment [4] and in experiment [8] was “inactive” in each case.
As to `CCCN(CCCl)c1c([N+](=O)[O-])cc(C(F)(F)F)cc1[N+](=O)[O-]`, the Potency entry in experiment [1], in experiment [3], in experiment [4], in experiment [6], in experiment [7] and in experiment [8] was “inactive” in each case.
Turning to `CC(=O)c1cc2c(cc1C)C(C)(C)C(C)CC2(C)C` (centres undefined), the Potency entry in experiment [1], in experiment [3] and in experiment [4] was “inactive” each time. In experiment [5], the Potency was 24.3 µM (active).
For `C=CC[C@]1(O)CC[C@H]2[C@@H]3CCC4=CC(=O)CCC4=C3C=C[C@@]21C`, the Potency result in experiment [1], in experiment [6] and in experiment [8] was “inactive” in each case.
For `Nc1ccc([N+](=O)[O-])cc1[N+](=O)[O-]`, the Potency result in experiment [1], in experiment [4], in experiment [5] and in experiment [6] was “inactive” throughout.
`CS/C(C)=N/OC(=O)N(C)SN(C)C(=O)O/N=C(\C)SC`: the Potency in experiment [1] is 31.7 µM (active). In addition, the Potency result in experiment [5] and in experiment [8] was “inactive” in each case.
